NS1 inh – inhibitors of influenza NS1 protein function | Potency, µM (highest dose often 46.1 µM), for the others: top-dose activity, positive = more growth | hit rate 0.4% among 270,000 | AID 2326; calls by dose curve; note: actives are rising curves; nearly all actives have a fitted effect of over 50% in size
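Compounds were scored for reversing the slow growth caused by influenza A NS1 in S. cerevisiae, measured by optical density at 600 nm. Assay medium contained 2% galactose at pH 6.0; NS1-free yeast of the same strain were the positive control.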
SARS PLP yeast – inhibitors of SARS-CoV papain-like protease in yeast. AID 485353. Potency, µM (doses to about 32.9 µM), inactives show at the highest dose activity, positive = growth rescue, most hits filed as activators. hit rate 0.19% among 330,000. S. cerevisiae expressing SARS-CoV PLpro, growth rescue; calls by dose curve; note: 0% is about no effect; nearly all actives have a fitted effect of over 55% in size
Pf growth 96h – inhibits malaria parasite growth, 96 h | AID 504834 | Potency, µM (highest dose often 28.7 µM), without a hit: at the top dose activity change, negative = inhibition, actives largely listed as inhibitors | P. falciparum luciferase reporter growth, 96 h | hit rate 6.9% among 320,000; note: % is set by controls: 0 for no effect and ±100 for the full control effect
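P. falciparum expressing integrated firefly luciferase grown in erythrocytes (2% hematocrit, 0.05% parasitemia final) with compounds for 96 hours at 37 C, 5% CO2. Growth inhibition read as loss of luminescence after adding luciferase detection reagent.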
Pf growth 48h – inhibits P. falciparum growth in the first generation, 48 h; P. falciparum luciferase growth in erythrocytes, 48 h; Potency, µM (highest dose often 28.7 µM), inactives show top-dose activity change, negative = inhibition, actives largely listed as inhibitors; hit rate 5.9% among 310,000; AID 504832; note: % is set by controls: 0 for no effect and ±100 for the full control effect
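Growth was read as firefly luciferase luminescence after a 48 h, 37 C, 5% CO2 exposure of compounds to reporter-bearing P. falciparum cultures (0.1% parasitemia, 2% hematocrit final) in Albumax-supplemented RPMI 1640.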
* marks the source's active call; other numbers are inactive results; ? = inconclusive; . = not tested or not shown. Sampled rows, rich in hits. Any-hit rate of the full collection: about 10%. Unless noted, calls come from the whole dose curve; as a rule, active = well fitted inhibition curve with a large enough effect; inconclusive = small, poorly fitted or top-dose-only effect, or another doubt; inactive = no such curve, though single readings can be large or run the other way. Potency is the fitted concentration of half-maximal effect.

SMILES | NS1 inh | SARS PLP yeast | Pf growth 96h | Pf growth 48h
CN1N=C2c3ccccc3CCC2C1c1ccc(F)cc1 (stereo not drawn) | -5% | -2% | 1.7µM* | 1.3µM*
O=C(NS(=O)(=O)Nc1ccc(Br)cn1)c1c[nH]c2ccccc12 | 10% | -16% | 18% | 30%
Cc1cccc(-c2nc(CS(=O)CC(=O)N3CCN(C)CC3)c(C)o2)c1 (stereo not drawn) | ? | 3% | 7.4µM* | .
CCOC(=O)CSc1nc(Nc2ccc3c(c2)OCO3)c2ccccc2n1 | -35% | -28% | 8.3µM* | 8.3µM*
Cc1c2cccc(Sc3ccccc3)c2c2c3c(cccc13)[S+](c1ccccc1)C2 (stereo not drawn) | 4% | . | . | .
O=C(Nc1nnc(Cc2ccccc2)s1)C1CCC1 | -15% | 9% | 1.7µM* | ?
C#Cc1cccc(Nc2ncnc3cc(OCCOC)c(OCCOC)cc23)c1 | . | . | 6µM* | 13µM*
COc1ccc(Cn2nnnc2C(c2ccc(F)cc2)N2CCN(C3CCCC3)CC2)cc1 (stereo not drawn) | -5% | -1% | 0% | ?
Oc1ccc(Cl)cc1CNCC1CCCCC1 | . | 0% | 12µM* | 1.9µM*
CCNC(=O)CN(c1ccc(F)cc1)S(=O)(=O)c1ccc2c(c1)OCCO2 | -7% | 1% | -1% | 1%
CCCCn1c(CNC(=O)C23CC4CC(CC(C4)C2)C3)nnc1SC(C)CC (stereo not drawn) | 1% | 0% | ? | 10µM*
COc1ccc(N2CC(C(=O)N3CCN(Cc4ccc5c(c4)OCO5)CC3)CC2=O)cc1 (stereo not drawn) | 1% | 2% | 0% | -4%
CC1=C(C)CC(C(=O)NCc2c(F)cccc2Cl)C(C(=O)O)C1 (stereo not drawn) | 1% | -1% | 27% | 4%
O=C1/C(=C/c2cccs2)SC(=S)N1CCC(=O)N1CCCCC1CCO (stereo not drawn) | -19% | -4% | 12µM* | ?
CCN(CCCNC(=O)CN(C)S(=O)(=O)c1cccc2nsnc12)c1cccc(C)c1 | -8% | 3% | 8.3µM* | ?
COC(=O)C1=C(c2ccc(Cl)c(C(F)(F)F)c2)C[C@@H]2CC[C@H]1N2C(=O)NCc1cc(C)oc1C(F)(F)F | . | 2% | ? | 7.4µM*
COC(=O)C1CCN(C(=O)COC(=O)c2cc(-c3ccccc3)nc3ccc(OC)cc23)CC1 | . | -1% | ? | 13µM*
CC(C)c1ccccc1NC(=O)C1C2C=CC(C2)C1C(=O)O (stereo not drawn) | -2% | 3% | ? | 19%
CCN(CC)c1ccc(C=Nc2ccccc2)c(O)c1 | -2% | -1% | ? | ?
Cc1ccc(-c2csc(NC(=O)C3CCN(S(=O)(=O)c4cccs4)CC3)n2)cc1 | 13% | -1% | 12µM* | ?
O=C(O)c1ccc(CNCc2cc(Cl)ccc2O)cc1 | . | 1% | ? | 24%
Cc1cccc(-c2nc(CS(=O)CC(=O)NCCc3ccccc3)c(C)o2)c1 (stereo not drawn) | 4% | 0% | 5.2µM* | 12%
COc1ccccc1CNc1cc(-c2ccccc2)ccc1OC | -1% | -3% | 9.3µM* | ?
Cc1ccccc1-c1nc(CN2CCCC2c2ccc(F)cc2)c(C)o1 (stereo not drawn) | 5% | 0% | 17% | 10µM*
CCCCNC(=O)C(c1ccc(OCC(=O)OC)c(C(=O)OC)c1)N(CCc1c[nH]c2ccccc12)C(=O)CCCCCN1C(=O)NC(c2ccc(-c3ccccc3)cc2)C(C(=O)OCc2ccccc2)=C1C (stereo not drawn) | ? | 2% | 2.9µM* | 2.3µM*
SMILES | NS1 inh | SARS PLP yeast | Pf growth 96h | Pf growth 48h
COc1ccc(-c2cc(C(=O)O)c(C)o2)cc1OC | -35% | 3% | . | ?
COC(=O)c1ccc(CNC(=O)COC(=O)c2cc(Cl)ccc2O)cc1 | . | -1% | . | .
Cc1cc(Oc2ccccc2)nc(SCC(=O)Nc2ccccc2)n1 | -21% | -8% | ? | .
COC(=O)[C@H](Cc1ccccc1)NC(=O)NCCc1ccccc1F | 2% | -2% | 7% | 25%
CCOc1ccc(NC(=S)N(CCc2c(C)[nH]c3ccc(C)cc23)Cc2cccnc2)cc1 | 10% | -8% | 3.7µM* | ?
CCOC(=O)C(Cc1ccccc1)C(=O)Nc1ccc(NC(=O)C(Cc2ccccc2)C(=O)OCC)cc1 (stereo not drawn) | 9% | 2% | 105% | 10%
COc1ccc(/C(C)=N/NC(=O)CNC(=O)CCc2ccccc2)c(OC)c1 | -1% | 0% | 27% | -19%
NC(=O)CC(NC(=O)c1ccccc1)c1ccc(N2CCN(c3ccc(F)cc3)CC2)c([N+](=O)[O-])c1 (stereo not drawn) | 8% | 3% | 58% | 39%
Cc1cn([C@H]2C[C@@H](N=[N+]=[N-])[C@@H](CO)O2)c(=O)[nH]c1=O | 1% | . | . | .
Cc1cccc(CC2CC(=O)N(c3ccc(C)cc3Br)C2=O)c1 (stereo not drawn) | 8% | -1% | 97% | 28%
CCN(CC(=O)NCc1cccs1)C(=O)/C=C/c1cc(OC)c(OC)c(OC)c1 | . | 1% | 4% | 13%
CCCC1OC2CC3C4CCC5=CC(=O)C=CC5(C)C4C(O)CC3(C)C2(C(=O)O)O1 (stereo not drawn) | 18% | -3% | -66% | 8%
COc1ccc([C@@H]2[C@@H]3C(=O)N(C(C)(C)C)C(=O)[C@@H]3[C@]3(CC(C)C)C(=O)N(c4ccc(C(F)(F)F)cc4)C(=O)N23)cc1 | 7% | 11% | 3.7µM* | 12µM*
CCOC(=O)c1ccc(N2CN(CC)CNC2=S)cc1 | 5% | 10µM* | 0% | 6%
O=C(Cc1n[nH]c(=O)c2ccccc12)Nc1cccc(S(=O)(=O)N2CCCCCC2)c1 | . | 4% | ? | 9.3µM*
Cc1cc(=O)oc2c(C)c(OC(C)C(=O)Nc3ccc(N4CCC(C)CC4)cc3)ccc12 (stereo not drawn) | 4% | 4% | 3.3µM* | 7.4µM*
COC(=O)C1=C(c2ccccc2OCc2ccccc2)C[C@@H]2CC[C@H]1N2C(=O)NC1CCN(Cc2ccccc2)CC1 | . | -6% | ? | 13µM*
CCN(CC)S(=O)(=O)c1ccc(N2CCN(C)CC2)c(NC(=O)Nc2ccc(C)cc2)c1 | -4% | 2% | ? | 9.3µM*
Cc1cccc(N(C(=O)c2snc(C(N)=O)c2N)C(C(=O)NC2CCCC2)c2ccc(C)o2)c1 (stereo not drawn) | 13% | 0% | 28% | 8.3µM*
O=C(C1=C[C@@H](c2ccccc2)C[C@@H](OCc2ccc(CO)cc2)O1)N1CCCCCCC1 | -1% | -1% | 8.3µM* | ?
CCN(CC)CCOC(=O)c1ccc(NC(=O)c2ccc(Cl)c(S(=O)(=O)N3CCCCCC3)c2)cc1 | . | 0% | 4.1µM* | ?
COc1cc(NC(=O)CSc2nc3[nH]ncc3c(=O)n2-c2ccc(Cl)cc2)cc(OC)c1 | 6% | ? | -18% | ?
COc1ccc(CCNCC(C)c2ccccc2)cc1 (stereo not drawn) | 1% | 1% | 18% | 18%
CCCCNC(=S)N/N=C/c1cccc(OCC)c1O | -8% | 1% | 1.5µM* | ?
CCOc1ccc2nc(N3CCCCCC3)sc2c1 | -26% | -2% | ? | 211%
CCNC(=S)N(CCc1c(C)[nH]c2ccc(C)cc12)Cc1cccnc1 | 5% | -1% | ? | ?
COc1ccc(C(C(=O)NC2CCCCC2)N(C(=O)c2snc(C(N)=O)c2N)c2ccc(OC)cc2OC)cc1 (stereo not drawn) | -14% | -1% | 27% | ?
CCCCOC(=O)n1c(SCC(=O)N(CC)CC)nc2ccccc21 | -67% | 0% | 2.6µM* | -22%
CC1CN(C(=O)CCNC(=O)c2ccc(Cl)cc2)CC(C)O1 (stereo not drawn) | -2% | 2% | 15% | 2%
